Most compounds without a hit are left out; they make up all but 3.2% or so of the library.
Mtb betalactam = beta-lactam sensitization of Mtb H37Rv, H37Rv | inhibition, % at 25 µM | 330,000 tested, 0.27% active | M. tuberculosis H37Rv growth with meropenem, percent inhibition; call rule not given here;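 note: growth measured after seven days incubation then overnight dye step; 0% = bacteria only wells and 100% = bacteria with antibiotic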
Rv3671c inh = Rv3671c serine protease inhibitors, primary screen, biochemical, fluorescence polarization, M. tuberculosis H37Rv; 320,000 tested, 0.048% active; P9WHR9; inhibition, % at 5.96 µM; AID 2606, 2010; in the data active = inhibition above about 38%;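 note: extracellular domain of Rv3671c used as enzyme; 0% = enzyme with DMSO and 100% = no enzyme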
FBA Mtb inh = Mtb FBA enzyme inhibitors, primary screen, biochemical, fluorescence, strain H37Rv; Fructose-bisphosphate aldolase (Mycobacterium tuberculosis (strain ATCC 25618 / H37Rv)), …; inhibition, % at 1 µM; 360,000 tested, 2.3% active; purified M. tuberculosis FBA, fluorescence read-out; in the data active = inhibition above about 27%;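 note: 0% = vehicle and 100% = reference inhibitor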
UGM FP inh = M. tuberculosis UGM enzyme inhibitors, primary screen, biochemical, fluorescence polarization, single point. inhibition, % at 10 µM. 320,000 tested, 0.06% active. purified UGM, fluorescence polarization probe displacement; in the data active = inhibition above about 10%, passing the limit was not always enough; inconclusive = no clear call, values can overlap the other calls
Target sequence (P9WIQ1 whole entry, looked up): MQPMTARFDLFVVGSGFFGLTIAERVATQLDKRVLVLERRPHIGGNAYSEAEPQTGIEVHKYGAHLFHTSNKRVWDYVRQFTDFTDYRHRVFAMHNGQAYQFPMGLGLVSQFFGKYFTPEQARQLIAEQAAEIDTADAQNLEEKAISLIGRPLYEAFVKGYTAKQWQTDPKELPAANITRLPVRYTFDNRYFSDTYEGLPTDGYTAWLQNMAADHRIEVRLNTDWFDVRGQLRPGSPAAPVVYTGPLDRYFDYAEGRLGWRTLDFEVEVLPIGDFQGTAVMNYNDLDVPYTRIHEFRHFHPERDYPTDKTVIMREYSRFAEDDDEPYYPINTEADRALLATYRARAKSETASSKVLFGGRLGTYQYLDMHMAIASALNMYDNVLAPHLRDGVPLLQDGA
SSB-PriA inh = inhibitors of Klebsiella pneumoniae PriA binding to SSB C-terminal tail, primary screen, biochemical, AlphaScreen. PriA–SSB C-terminal tail interaction (Klebsiella pneumoniae). AlphaScreen SSBct-PriA binding, biotinylated peptide. inhibition, % at 33 µM. 430,000 tested, 0.6% active. AID 1272365, 2023; in the data active = inhibition mostly above about 37%, no sharp cut-off; inactive = mostly below about 20%;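 note: plate controls were negative control peptide for no effect and reference peptide for full effect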
GDH-TPI inh = GDH-TPI coupling enzyme inhibitors, primary screen, artefact control for M. tuberculosis FBA inhibitor project, biochemical, absorbance, full deck | GDH-TPI coupled enzyme counterscreen, NADH absorbance | inhibition, % at 4.8 µM | 360,000 tested, 1.2% active | AID 588335, 2011; in the data active = inhibition above about 30%;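 note: 0% = DMSO wells and 100% = wells lacking the enzyme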
* hit, by the source's call; i = inactive; ? = inconclusive; · = no result given; + = active, no number.

SMILES	Mtb betalactam	Rv3671c inh	FBA Mtb inh	UGM FP inh	SSB-PriA inh	GDH-TPI inh
CCNC(=S)NNC(=O)c1ccccc1Cl	-4	1	0	·	-4	-3
c1ccc(-c2ccccn2)nc1	0	-6	-2	1	7	-3
Cc1ccc(S(=O)(=O)/N=C2/NC(=O)/C(=C\c3ccccc3)S2)cc1	-1	-36	0	5	·	39*
CC(=O)Nc1ccc(S(=O)(=O)Nc2nc3ccccc3nc2Nc2ccc(N)cc2)cc1	11	2	8	1	6	31*
Nc1ccc2nonc2c1[N+](=O)[O-]	-6	-3	-6	23*	-4	-3
CCC(=O)Nc1c(C#N)c2nc3ccccc3nc2n1C1CCCCC1	2	-8	11	-1	-8	-10
O=C(Nc1nc(-c2ccccn2)cs1)c1ccc(F)c(S(=O)(=O)N2CCOCC2)c1	83	-1	0	1	45*	20
COc1cccc(Nc2cc(C)c(C#N)c3nc4ccccc4n23)c1	·	·	·	·	-16	·
O=C(O)c1cccc(-c2ccc(/C=N/Nc3ccc([N+](=O)[O-])cc3)o2)c1	53	6	-42	1	i	33*
Oc1c(N=Nc2ccccn2)ccc2ccccc12	13	-5	-1	0	49*	7
O=C(CNC(=O)c1ccccc1Cl)NN=Cc1ccc([N+](=O)[O-])s1	·	·	·	·	-12	·
Cc1c(C(=O)O)cccc1-c1ccc(/C=N/n2cnnc2)o1	1	-1	3	1	·	31*
Cc1ccc(C(=O)/C=C/c2ccc(F)cc2)o1	19	0	-3	-2	5	39*
C(=C\c1ccccc1)/C=N/Nc1nc(N2CCOCC2)nc(N2CCOCC2)n1	6	0	-2	1	·	47*
O=C(Nc1nc(-c2ccncc2)cs1)c1cc(-c2cccs2)nc2ccccc12	·	·	·	·	6	·
Cc1ccc(C=NNC(=O)c2ccoc2C)s1	·	·	·	·	-9	·
O=C1c2ccccc2C(=O)N1OS(=O)(=O)c1ccc(F)cc1	3	-8	23	0	-12	1
Cc1cc(-c2ccccc2)nc(=O)[nH]1	6	7	1	-3	-1	5
CN(C)/C=C1\N=C(c2cccnc2Oc2ccc(Cl)cc2)OC1=O	1	-1	1	-3	2	32*
Cn1c(NNC(=O)/C=C/c2ccc3c(c2)OCO3)cc(=O)n(C)c1=O	2	-24	10	0	3	39*
COCCn1c(SC/C=C/c2ccccc2)nnc1-c1c[nH]c2ccccc12	·	·	·	·	3	·
Cc1cc(=O)[nH]c(NN=Cc2c(O)n(-c3ccccc3)c(=O)c3ccccc23)n1	·	·	·	·	85*	·
CCCCCn1c(NS(=O)(=O)c2ccccc2)c(C(=O)OCC)c2nc3ccccc3nc21	·	·	·	·	70*	·
CCCCCCCCCCCCCCCCSCc1ccc(O)c2ncccc12	·	·	·	·	59*	·
COc1ccc2sc(N(Cc3ccccc3)C(=O)C3CCCN3S(C)(=O)=O)nc2c1 (centres undefined)	·	·	·	·	-8	·
SMILES	Mtb betalactam	Rv3671c inh	FBA Mtb inh	UGM FP inh	SSB-PriA inh	GDH-TPI inh
Cc1cccc(NC(=O)Cn2cnc(C(C)C)cc2=O)n1	·	·	·	·	-19	·
C#CCN(C)Cc1ccc(O)c2ncccc12	·	·	·	·	110*	·
Cc1cccn2c(=O)c(/C=C(\C#N)C(=O)NC3CCS(=O)(=O)C3)c(N3CCC(C)CC3)nc12 (centres undefined)	3	-10	197*	0	2	11
COC(=O)c1ccc2nc(NC(=O)CN3C(=O)c4ccccc4C3=O)sc2c1	·	·	·	·	8	·
COC(=O)c1ccc(Nc2cc(C)nc3ccccc23)cc1	1	9	6	-4	4	42*
Cc1c(N=Cc2c(O)n(Cc3ccccc3)c(=O)[nH]c2=O)c(=O)n(-c2ccccc2)n1C	0	1	-3	-1	14	17
COc1cc(Cl)c(C)cc1NC(=O)CN1CCCN(Cc2ccc(Cl)cc2)S1(=O)=O	·	·	·	·	3	·
O=C(/C=C/c1ccco1)NC(=S)Nc1ccccc1N1CCOCC1	-4	0	-2	1	21	46*
COCCn1cc(NC(=O)NCCNC(C)=O)c2ccccc21	·	·	·	·	1	·
C=CCn1c(SCC(=O)N2CCc3cc(OC)c(OC)cc3C2)nc2sc3c(c2c1=O)CCC3	·	·	·	·	2	·
CCn1c(=O)c2[nH]c(Cl)nc2n(CC)c1=O	·	·	-2	·	·	11
CCNc1nc(NCC)nc(NN=Cc2ccc(N(C)C)cc2)n1	·	·	·	·	9	·
O=S(=O)(CCCOc1ccc2c(c1)OCO2)N1CCC(Cc2ccccc2)CC1	·	·	·	·	-11	·
CCc1ccc(S(=O)(=O)c2n[nH]n3c2nc(=O)c2ccccc23)cc1	8	-6	25	2	-3	4
CCc1ccccc1Nc1ccc(C(=O)O)cc1N	-6	-3	14	2	12	-7
Cc1ccc(-n2c(O)c(C=Nc3ccc4c(c3)OCO4)c3ccccc3c2=O)cc1C	·	3	2	-1	-6	5
CC1=CC(c2ccc(Cl)cc2)n2nc(NC(=O)CCC(=O)O)nc2N1 (centres undefined)	1	9	115*	1	0	4
CC(CC(=O)Nc1ccc2c(c1)c(=O)n(C)n2-c1ccccc1F)c1ccccc1 (centres undefined)	·	·	139*	·	·	11
CC(C)[C@H](NC(N)=O)C(=O)NCCc1ccc(Cl)cc1	-10	-9	1	1	39*	0
O=C(O)c1cccc(Cn2c(Cl)c(/C=N/NC(=O)c3cc4ccccc4cc3O)sc2=O)c1	-3	11	-1	-1	i	59*
Cc1ccc(C(=O)N(CCN(C)C)c2nc3cc4c(cc3s2)OCO4)cc1	·	·	·	·	2	·
Cc1cc(C)c(NC(=O)C2CCCN(S(=O)(=O)c3c(C)noc3/C=C/N(C)C)C2)c(C)c1 (centres undefined)	-1	-8	-2	-1	2	34*
Cn1c(SCC(=O)Nc2ccc(C(N)=O)cc2)nnc1-c1ccc(=O)n(C)c1	·	·	·	·	-9	·
c1ccc2c(c1)NC1(CCCCC1)n1c-2nc2ccccc21	-8	5	153*	-1	15	12
CCOc1ccc(-n2c(N)c(C(=O)NCc3ccco3)c3nc4ccccc4nc32)cc1	17	-8	52*	4	0	18
Cc1ccc(/C=C/C(=O)OCn2nnc3ccccc3c2=O)o1	100	-7	1	1	-2	34*
Cn1c(O)c(N=NC(=N)N)c2ccccc21	-11	5	-2	4	-5	40*

High-throughput results deposited in PubChem BioAssay by several laboratories.
